For eight compounds, Potency and outcome results are on record in PubChem BioAssay (Tox21).

Several values for one entry are separate records, joined by “and”; a condition that tells them apart may be missing. Equal values may be shown once. Records with an inconclusive call do not appear. The source holds several records for some structures; these can differ, active in one and inactive in another. Activity calls are given as the source filed them. Unless noted, calls follow the shape of the dose curve; as a rule, active = well fitted curve in the direction sought with a large enough effect in the repeat runs; inconclusive = weak or mixed curves; inactive = no such curve, though single readings can be large; an effect the other way counts as inactive or inconclusive.

Assay [1] in a line: qHTS assay to identify small molecule antagonists of the sonic hedgehog signaling (Shh) pathway (AID 1259369; calls by dose curve; also: nearly all actives have a fitted effect of over 45% in size; also: potency is read from the fitted curve at half-maximal effect). A digest of the protocol: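 Antagonist mode: compound added to 3T3 Gli1-Luc cells followed by conditioned-medium stimulation, 24 h at 37 C, 5% CO2. Inhibition taken as loss of Gli1-driven luciferase luminescence.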
A short description of assay [2]: qHTS assay to identify small molecule agonists of the androgen receptor (AR) signaling pathway in the presence of an antagonist - cell viability counter screen (AID 1259379). Also: nearly all actives have a fitted effect of over 25% in size. Also: potency is read from the fitted curve at half-maximal effect. A digest of the protocol: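 Cytotoxicity counter-screen run in the same wells as the nilutamide-challenged (3.0 µM final) AR agonist assay in MDA-kb2 cells. Compounds tested at 15 concentrations for 16 h, 37 °C without CO2; CellTiter-Fluor fluorescence read.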
(In qHTS, concentration-response curves come from the screen itself.)

A short description of assay [3]: qHTS assay to identify small molecule agonists of the estrogen receptor beta (ER-beta) signaling pathway - cell viability counter screen (AID 1259380). Also: nearly all actives have a fitted effect of over 30% in size. Also: potency is read from the fitted curve at half-maximal effect. A digest of the protocol:
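Cell viability counter screen: CellTiter-Glo luminescence (30 min, room temperature) measured in the same wells as the beta-lactamase readout, after 16 hr compound exposure at 37C of ER-beta-bla HEK293T cells in 2% charcoal-stripped FBS medium.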

Assay [4] can be described thus: qHTS assay to identify small molecule antagonists of the estrogen receptor beta (ER-beta) signaling pathway - cell viability counter screen (AID 1259382). Also: nearly all actives have a fitted effect of over 55% in size. Also: potency is read from the fitted curve at half-maximal effect. A digest of the protocol: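 Cytotoxicity was measured in the same wells by CellTiter-Glo luminescence after 30 min at room temperature. Cells were ER-beta-bla HEK293T in charcoal-stripped serum, given compound together with 1 nM E2 and incubated 16 h at 37C.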

The nature of assay [5]: qHTS assay to identify small molecule agonists or antagonists of the thyroid stimulating hormone receptor (TSHR) signaling pathway - wild type cell line counter screen (AID 1259384; calls by dose curve). A digest of the protocol:
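Wild-type Hek293 cells, 800/well, 18 h at 37C, then compound with Ro20-1724 for 30 min RT. cAMP by HTRF (cAMP-d2/anti-cAMP cryptate), 1 h RT, fluorescence read. 15 concentrations, triplicates.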

Assay [6] addresses Thyrotropin receptor (Homo sapiens) (UniProt P16473). Nature of the assay: qHTS assay to identify small molecule antagonists of the thyroid stimulating hormone receptor (TSHR) signaling pathway (AID 1259385; calls by dose curve; also: nearly all actives have a fitted effect of over 20% in size). A digest of the protocol: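 TSHR-HEK293 cells (800/well) plated 18 h, then compounds with Ro20-1724 and TSH at 1.5 ng/mL final, 30 min at room temperature. cAMP quantified by HTRF (cAMP-d2/anti-cAMP-cryptate, 1 h); 15 concentrations in triplicate.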

Assay [7] is described as follows: qHTS assay to identify small molecule agonists of the estrogen receptor alpha (ER-alpha) signaling pathway in the presence of an antagonist - cell viability counter screen (AID 1259386). Also: series mostly up to about 92 µM; nearly all actives have a fitted effect of over 30% in size. A digest of the protocol:
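Compounds tested at 15 concentrations for 22 h at 37C alongside 10.0nM (final) ICI-182,780 antagonist, in VM7Luc4E2 cells grown in phenol red-free, charcoal-stripped medium. Viability read by CellTiter-Fluor fluorescence after 1 h reagent incubation.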

Assay [8] addresses Progesterone receptor (Homo sapiens) (UniProt P06401). As to the kind of experiment: qHTS assay to identify small molecule agonists of the progesterone receptor (PR) signaling pathway (AID 1346784; calls by dose curve; also: nearly all actives have a fitted effect of over 30% in size; also: potency is read from the fitted curve at half-maximal effect). A digest of the protocol:
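Beta-lactamase reporter read-out: after 16 hr compound treatment at 37C and a further 2 hr at room temperature with LiveBLAzer B/G FRET substrate, fluorescence was measured in PR-UAS-bla HEK 293T cells grown in 2% charcoal-stripped serum.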

Assay [9] has the same target. As to the kind of experiment: qHTS assay to identify small molecule antagonists of the progesterone receptor (PR) signaling pathway (AID 1346795; active = well fitted inhibition curve with a large enough effect in the signal ratio in the repeat runs, not every such curve was filed as active; the % refers to the signal ratio; also: potency is read from the fitted curve at half-maximal effect). A digest of the protocol:
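Read-out is fluorescence from the LiveBLAzer B/G FRET substrate, cleaved by a UAS-controlled beta-lactamase in PR-UAS-bla HEK293T cells after 16 hr exposure to compound plus 1 nM promegestone (final), followed by 2 hr at room temperature.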

Assay [10] is described as follows: qHTS assay to identify small molecule antagonists of the progesterone receptor (PR) signaling pathway - cell viability counter screen (AID 1346798). Also: nearly all actives have a fitted effect of over 50% in size. Also: potency is read from the fitted curve at half-maximal effect. A digest of the protocol: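 HEK293T PR-UAS-bla, 2% charcoal-stripped FBS; 4 hr pre-plate; cpd + R5020, 16 h 37C; LiveBLAzer read first; then CellTiter-Glo 30 min RT, luminescence.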
Assay [11] is described as follows: qHTS assay to identify small molecule agonists of the progesterone receptor (PR) signaling pathway - cell viability counter screen (AID 1346799; calls by dose curve; also: nearly all actives have a fitted effect of over 45% in size). A digest of the protocol: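 Luminescence from CellTiter-Glo, added after the beta-lactamase FRET read in the same wells, gave cytotoxicity in PR-UAS-bla HEK293T cells treated with compounds for 16 hr at 37C.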
Assay [12] in a line: qHTS assay to identify small molecule antagonists of the TGF-beta/Smad signaling pathway - cell viability counter screen (AID 1346824). Also: nearly all actives have a fitted effect of over 50% in size. A digest of the protocol:
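SBE-bla HEK 293T cells, incubated overnight, then compound plus 0.25 ng/mL TGF-beta1 (stock added) for 5 hr at 37 C. Viability was read in the same wells by CellTiter-Glo luminescence after 30 min at room temperature.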

Assay [13] in a line: qHTS assay to identify small molecule agonists of the TGF-beta/Smad signaling pathway - cell viability counter screen (AID 1346829). Also: top concentration of the series differs between compounds; nearly all actives have a fitted effect of over 45% in size. A digest of the protocol:
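CellTiter-Glo luminescence readout; SBE-bla HEK 293T cells, overnight plating, compound 5 hr at 37 C/5% CO2, then bla substrate 2 hr RT, then CellTiter-Glo 30 min RT.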

Assay [14] can be described thus: qHTS assay to identify small molecule agonists of the TGF-beta/Smad signaling pathway (AID 1346859; active = well fitted activation curve with a large enough effect in the signal ratio in the repeat runs, not every such curve was filed as active; the % refers to the signal ratio; also: series mostly up to about 77 µM). A digest of the protocol: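 SBE-bla HEK 293T, 4,000 cells/well, plated o/n; cpd in DMSO, 5 hr, 37 C/5% CO2; B/G FRET substrate 2 hr RT; ex 405, em 460/530 nm.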
For assay [15], the target named is Thyrotropin-releasing hormone receptor (Homo sapiens) (UniProt P34981). As to the kind of experiment: qHTS assay to identify small molecule antagonists of the thyrotropin-releasing hormone receptor (TRHR) signaling pathway (AID 1346877; active = well fitted inhibition curve with a large enough effect in the repeat runs, not every such curve was filed as active; also: potency is read from the fitted curve at half-maximal effect). A digest of the protocol:
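Antagonist mode: after a 5 min room-temperature compound exposure, cells were stimulated with 1 nM (final) TRH. Dye-loaded TRHR-HEK293 cells were used, and calcium-dependent fluorescence was followed for 3 min, with 15-point titrations run in triplicate.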

The target is the same in assay [16]. Nature of the assay: qHTS assay to identify small molecule agonists of the thyrotropin-releasing hormone receptor (TRHR) signaling pathway (AID 1346891; calls by dose curve; also: potency is read from the fitted curve at half-maximal effect; as to activation: series mostly up to about 58 µM). A digest of the protocol:
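Intracellular calcium rise, read as fluorescence every second for 3 min, served as the agonist signal in dye-loaded HEK293 cells expressing TRHR; each compound ran at 15 concentrations in triplicate.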

Assay [17] deals with Estrogen receptor (Homo sapiens) (UniProt P03372). As to the kind of experiment: qHTS assay to identify small molecule agonists of the estrogen receptor alpha (ER-alpha) signaling pathway in the presence of an antagonist (AID 1259383; calls by dose curve; also: top concentration of the series differs between compounds; nearly all actives have a fitted effect of over 15% in size). A digest of the protocol:
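Agonist-mode confirmation run in the presence of 10.0nM (final) ICI-182,780 antagonist. The reporter was ERE-driven luciferase in VM7Luc4E2 cells, grown in charcoal-stripped serum. Cells were exposed to 15-concentration compound series for 22hr, then ONE-Glo luminescence was read.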

Sequence of Thyrotropin-releasing hormone receptor (Homo sapiens) (P34981 whole entry, looked up): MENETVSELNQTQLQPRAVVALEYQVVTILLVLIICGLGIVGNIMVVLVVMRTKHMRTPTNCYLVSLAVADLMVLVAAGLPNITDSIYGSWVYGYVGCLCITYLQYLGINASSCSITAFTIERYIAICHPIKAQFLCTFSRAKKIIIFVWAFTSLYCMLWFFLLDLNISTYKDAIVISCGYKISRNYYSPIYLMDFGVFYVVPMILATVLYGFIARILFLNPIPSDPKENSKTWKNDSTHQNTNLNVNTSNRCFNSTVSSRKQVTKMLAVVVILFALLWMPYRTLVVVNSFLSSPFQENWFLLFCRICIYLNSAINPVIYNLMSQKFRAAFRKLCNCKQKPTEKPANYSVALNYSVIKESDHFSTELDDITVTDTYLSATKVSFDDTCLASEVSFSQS
Sequence of Progesterone receptor (Homo sapiens) (P06401 whole entry, looked up): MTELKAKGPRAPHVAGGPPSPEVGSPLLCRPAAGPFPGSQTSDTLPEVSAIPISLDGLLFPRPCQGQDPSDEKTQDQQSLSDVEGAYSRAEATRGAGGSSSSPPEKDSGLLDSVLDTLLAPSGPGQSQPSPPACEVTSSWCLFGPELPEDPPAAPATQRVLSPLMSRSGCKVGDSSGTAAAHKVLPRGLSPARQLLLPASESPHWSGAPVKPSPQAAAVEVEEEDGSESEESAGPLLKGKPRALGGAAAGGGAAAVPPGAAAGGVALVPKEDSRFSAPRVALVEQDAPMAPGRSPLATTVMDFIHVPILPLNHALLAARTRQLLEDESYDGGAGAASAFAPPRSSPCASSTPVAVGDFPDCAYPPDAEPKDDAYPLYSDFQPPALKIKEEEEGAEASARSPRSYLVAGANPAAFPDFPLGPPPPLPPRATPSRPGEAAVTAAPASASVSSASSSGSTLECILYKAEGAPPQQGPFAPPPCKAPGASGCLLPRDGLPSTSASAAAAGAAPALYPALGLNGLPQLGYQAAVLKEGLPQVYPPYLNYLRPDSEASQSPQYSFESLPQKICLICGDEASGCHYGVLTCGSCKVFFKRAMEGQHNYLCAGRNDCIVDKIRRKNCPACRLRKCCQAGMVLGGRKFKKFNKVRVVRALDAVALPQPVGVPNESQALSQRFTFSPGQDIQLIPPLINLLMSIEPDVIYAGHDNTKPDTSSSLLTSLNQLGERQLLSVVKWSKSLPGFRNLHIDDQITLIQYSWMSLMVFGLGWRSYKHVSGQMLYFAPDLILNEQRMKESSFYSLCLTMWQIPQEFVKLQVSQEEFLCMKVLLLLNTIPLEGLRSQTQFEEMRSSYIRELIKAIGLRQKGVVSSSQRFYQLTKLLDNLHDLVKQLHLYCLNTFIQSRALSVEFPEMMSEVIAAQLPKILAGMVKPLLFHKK
Sequence of Estrogen receptor (Homo sapiens) (P03372 whole entry, looked up): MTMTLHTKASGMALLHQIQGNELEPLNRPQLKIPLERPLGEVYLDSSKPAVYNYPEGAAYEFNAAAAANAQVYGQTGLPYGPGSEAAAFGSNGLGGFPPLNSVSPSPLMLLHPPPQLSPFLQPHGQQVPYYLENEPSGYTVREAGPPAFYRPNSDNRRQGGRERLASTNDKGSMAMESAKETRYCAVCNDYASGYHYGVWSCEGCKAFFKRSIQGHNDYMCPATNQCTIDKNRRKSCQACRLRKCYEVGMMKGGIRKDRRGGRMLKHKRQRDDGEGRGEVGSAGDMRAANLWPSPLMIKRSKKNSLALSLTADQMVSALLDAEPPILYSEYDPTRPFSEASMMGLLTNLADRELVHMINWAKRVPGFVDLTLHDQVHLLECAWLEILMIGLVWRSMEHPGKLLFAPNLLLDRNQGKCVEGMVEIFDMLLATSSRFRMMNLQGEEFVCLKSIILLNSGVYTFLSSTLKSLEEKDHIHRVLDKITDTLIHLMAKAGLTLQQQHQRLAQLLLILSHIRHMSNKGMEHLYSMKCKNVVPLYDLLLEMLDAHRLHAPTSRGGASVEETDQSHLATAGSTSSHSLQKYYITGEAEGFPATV
Sequence of Thyrotropin receptor (Homo sapiens) (P16473 whole entry, looked up): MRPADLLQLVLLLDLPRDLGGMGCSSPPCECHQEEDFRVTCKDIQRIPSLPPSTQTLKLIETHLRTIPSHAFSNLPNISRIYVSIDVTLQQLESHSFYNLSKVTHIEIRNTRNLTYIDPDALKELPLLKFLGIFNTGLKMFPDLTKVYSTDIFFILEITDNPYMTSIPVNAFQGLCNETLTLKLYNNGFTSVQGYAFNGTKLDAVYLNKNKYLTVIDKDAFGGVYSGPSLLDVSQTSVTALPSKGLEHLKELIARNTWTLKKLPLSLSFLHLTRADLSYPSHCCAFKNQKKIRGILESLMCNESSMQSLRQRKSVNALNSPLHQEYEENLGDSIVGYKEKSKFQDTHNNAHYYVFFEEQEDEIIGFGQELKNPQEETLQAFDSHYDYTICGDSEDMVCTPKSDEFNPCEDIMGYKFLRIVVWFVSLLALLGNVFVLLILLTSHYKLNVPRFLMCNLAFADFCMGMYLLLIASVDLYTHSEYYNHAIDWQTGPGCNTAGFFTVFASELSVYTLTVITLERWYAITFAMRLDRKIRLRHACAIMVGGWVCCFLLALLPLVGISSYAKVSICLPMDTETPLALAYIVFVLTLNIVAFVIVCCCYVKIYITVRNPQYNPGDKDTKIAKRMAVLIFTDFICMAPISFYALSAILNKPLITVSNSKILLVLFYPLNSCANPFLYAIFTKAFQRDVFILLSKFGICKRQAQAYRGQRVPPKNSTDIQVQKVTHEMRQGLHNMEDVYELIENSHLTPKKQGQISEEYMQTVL

Regarding `CCCOCCO`, the Potency result in assay [1], in assay [2], in assay [3], in [4], in assay [5] and in [6] was “inactive” in each case. Further, the Potency entry in assay [7], in assay [8], in assay [9], in assay [10], in assay [11] and in assay [12] was “inactive” in each case. Besides, the Potency entry in assay [13], in [15] and in [16] was “inactive” in each case. Also, the call in [14] was inactive.

For `CC/C(=C(/CC)c1ccc(O)cc1)c1ccc(O)cc1`, the Potency in assay [2] was 60.6 µM (active) and inactive; in [3], 60.6 µM (active) and 61.1 µM (active); in [4] it was 60.6 µM (active) and inactive; in [9], 12.2 µM (active); in [10], 60.6 µM (active). In addition, the Potency entry in assay [5], in [6], in [7], in assay [8], in assay [11] and in assay [12] was “inactive” throughout. Besides, the Potency entry in assay [13], in assay [15] and in assay [16] was “inactive” in each case. For the same compound, in assay [14], the result was inactive.

As for `Oc1c(Cl)ccc(Cl)c1Cl`, the Potency entry in [1], in [2], in assay [4], in assay [17], in assay [7] and in [9] was “inactive” throughout. Also, the Potency result in assay [10], in assay [11], in [12], in [13], in assay [15] and in assay [16] was “inactive” in each case. The outcome in [14] was inactive.

For `Cc1ccc(C)c(O)c1`, the Potency result in assay [1], in assay [2], in assay [3], in assay [4], in assay [5] and in assay [6] was “inactive” each time. The Potency entry in [7], in assay [8], in assay [9], in [10], in [11] and in [12] was “inactive” throughout. Further, the Potency entry in assay [13], in [15] and in assay [16] was “inactive” throughout. Also, the outcome in assay [14] was inactive.

Turning to `C=CN1CCCC1=O`, the Potency result in assay [1], in [2], in assay [3], in assay [4], in [17] and in assay [7] was “inactive” throughout. Further, the Potency result in assay [8], in assay [9], in assay [10], in assay [11], in assay [12] and in assay [13] was “inactive” in each case. In addition, the Potency entry in [15] and in [16] was “inactive” throughout. The call in [14] was inactive.

In the case of `C1CN(SSN2CCOCC2)CCO1`, the Potency in [1] was 12.1 µM (active) and 24.3 µM (active); in assay [3], “inactive and 48.6 µM (active)”. Also, the Potency entry in [2], in [4], in assay [17], in [5], in assay [6] and in [8] was “inactive” in each case. Moreover, the Potency entry in [9], in assay [10], in assay [11], in [13], in assay [15] and in assay [16] was “inactive” throughout.

Take `CC(=O)O[C@]1(C(C)=O)CC[C@H]2[C@@H]3C=C(C)C4=CC(=O)CC[C@]4(C)[C@H]3CC[C@@]21C`: the Potency result in assay [2], in assay [3], in assay [4], in assay [17], in assay [5] and in assay [6] was “inactive” throughout. The Potency result in [7], in assay [9], in assay [12] and in assay [13] was “inactive” throughout. Moreover, the Potency in assay [8] was 0.0039 µM (active).

With `Nc1ccc(N)c(Cl)c1`, the Potency in [1] was 15.4 µM (active); in [3], 61 µM (active) and 61.1 µM (active); in assay [4], 68.5 µM (active) and 61.1 µM (active); in [9] it was 27.3 µM (active); in assay [15] it was “inactive and 30.2 µM (active)”; in assay [16], “inactive and 4.9 µM (active)”. Further, the Potency result in [2], in assay [8], in [10], in assay [11], in [12] and in assay [13] was “inactive” each time. Further, the compound was called inactive in assay [14].
